Test results taken from PubChem BioAssay (EPA / NIEHS).
Values joined by “and” are separate entries in the source; they are usually repeats but may differ in a detail not shown here. Equal values may be shown once. Records with an inconclusive call do not appear. The source holds several records for some structures; these can differ, active in one and inactive in another. Active and inactive are the calls of the source. The calls were made as follows, unless noted: active = hit-call score of the fitted dose curve at least 0.9, where 1 is the maximum; inactive = score below 0.9.

How the values were obtained:
[1] = BSK_3C_VCAM1: BioMAP Diversity Plus: 3C Assay for Vascular cell adhesion molecule 1 (VCAM1) Biomarker Activity (AID 2282999); conditions: BioMAP 3C HUVEC, VCAM1 ELISA, cytokine-stimulated; actives raise or lower the signal
Procedure, shortened: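 Human umbilical vein endothelial cells were dosed with compound for 24 h, after which cell-surface VCAM-1 was quantified by ELISA. Bidirectional curve fitting used DMSO as negative control and activity baseline.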

[2] = BSK_4H_Eotaxin3: BioMAP Diversity Plus: 4H Assay for Eotaxin 3 Biomarker Activity (AID 2283000); conditions: primary human endothelial cells (HUVEC); actives raise or lower the signal
Procedure, shortened: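 Endothelial primary cells (human umbilical vein) exposed to compound for 24 h. ELISA detection of Eotaxin-3.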

[3] = molecular target: human Peroxisome Proliferator-activated Receptor alpha (PPARa), PPARA (gene 5465) (UniProt Q07869); test: ATG_PPARa_TRANS: Attagene TRANS-FACTORIAL HepG2 Assay for human Peroxisome Proliferator-activated Receptor alpha (PPARa) (AID 2283001; active = hit-call score of the fitted dose curve at least 0.9, where 1 is the maximum;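 as to AC50: potency for gain of reporter signal over DMSO so agonist or activator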)
Procedure, shortened: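 Gain-of-signal endpoint: reporter mRNA induction relative to DMSO, detected by fluorescent RT-PCR and capillary electrophoresis. HepG2 cells transiently carried GAL4-UAS-driven reporter units plus NR-Gal4 fusion; exposure lasted 24 h.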

[4] = read-out: Intercellular Adhesion Molecule 1 (ICAM1), ICAM1 (gene 3383); test: BSK_3C_ICAM1: BioMAP Diversity Plus: 3C Assay for Intercellular Adhesion Molecule 1 (ICAM1) Biomarker Activity (AID 2283003); conditions: primary human endothelial cells (HUVEC); actives raise or lower the signal
Procedure, shortened: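 ICAM-1 levels measured by ELISA after HUVEC cultures in the 3C system had been dosed for 24 h. Gain or loss of signal relative to DMSO was fitted in both directions.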

[5] = molecular target: human Retinoic Acid Receptor beta (RARb), RARB (gene 5915) (UniProt P10826); test: ATG_RARb_TRANS: Attagene TRANS-FACTORIAL HepG2 Assay for human Retinoic Acid Receptor beta (AID 2283004; active = hit-call score of the fitted dose curve at least 0.9, where 1 is the maximum)
Procedure, shortened: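 HepG2, transient MRTU transfection, NR–Gal4 chimera, 24 h treatment; RT-PCR plus CE fluorescence detection of reporter mRNA; gain of signal vs DMSO.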

[6] = molecular target: Retinoic acid receptor alpha (Homo sapiens) (UniProt P10276); test: ATG_RARa_TRANS: Attagene TRANS-FACTORIAL HepG2 Assay for human Retinoic Acid Receptor alpha (RARa) (AID 2283005; active = hit-call score of the fitted dose curve at least 0.9, where 1 is the maximum;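 as to AC50: potency for increased reporter signal meaning RARa activation over DMSO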)
Procedure, shortened: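 HepG2 cells transiently transfected with multiple reporter units expressing chimeric RARα-GAL4 fusion, with GAL4-UAS-driven reporters. After 24 h compound exposure, reporter mRNA induction quantified by RT-PCR and capillary electrophoresis with fluorescent labeling; gain-of-signal fitted relative to DMSO control.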

[7] = BSK_3C_Proliferation: Cell Proliferation Assessment in the BioMAP Diversity Plus: 3C Assay (AID 2283006); conditions: primary human endothelial cells (HUVEC);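 as to AC50: potency may reflect either rise or fall in cell number versus DMSO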
Procedure, shortened: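 Read-out is total protein by SRB absorbance at 560 nm, taken as a proxy for relative cell number. Primary human umbilical vein endothelium cultured below confluence was dosed for 48 h, TCA-fixed and SRB-stained; curves were fitted bidirectionally versus DMSO.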

[8] = molecular target: Nuclear receptor subfamily 1 group I member 2 (Homo sapiens) (UniProt O75469); test: ATG_PXR_TRANS: Attagene TRANS-FACTORIAL HepG2 Assay for human Pregnane X Receptor (PXR) (AID 2283008; active = hit-call score of the fitted dose curve at least 0.9, where 1 is the maximum)
Procedure, shortened: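 Fluorescence intensity of FAM-labelled, HpaI-digested reporter amplicons, separated by capillary electrophoresis, quantifies induction. HepG2 cells with PXR-Gal4 trans-reporter system were exposed 24 h; DMSO defines baseline.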

[9] = molecular target: human Peroxisome Proliferator-activated Receptor delta (PPARd), PPARD (gene 5467) (UniProt Q03181); test: ATG_PPARd_TRANS: Attagene TRANS-FACTORIAL HepG2 Assay for human Peroxisome Proliferator-activated Receptor delta (PPARd) (AID 2283002; active = hit-call score of the fitted dose curve at least 0.9, where 1 is the maximum)
Procedure, shortened: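 Multiplexed trans-activation format: HepG2 liver cells expressing exogenous NR-Gal4 chimeras and GAL4-UAS reporters were exposed for 24 h. Reporter mRNA was detected by RT-PCR with capillary electrophoresis fluorescence; activity fitted as gain of signal relative to DMSO.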

[10] = molecular target: Peroxisome proliferator-activated receptor gamma (Homo sapiens) (UniProt P37231); test: ATG_PPARg_TRANS: Attagene TRANS-FACTORIAL HepG2 Assay for human Peroxisome Proliferator-activated Receptor-gamma (PPARg) (AID 2283007; active = hit-call score of the fitted dose curve at least 0.9, where 1 is the maximum)
Procedure, shortened: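 Gain-of-signal endpoint relative to DMSO, derived from reporter mRNA levels quantified by RT-PCR and capillary electrophoresis. Cells were HepG2 transiently expressing a chimeric NR-Gal4 construct with GAL4-UAS reporters, exposed to chemicals for 24 h.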

Measured: AC50

human Peroxisome Proliferator-activated Receptor alpha (PPARa), PPARA (gene 5465), sequence (Q07869 whole entry, looked up, the tested form may be a part): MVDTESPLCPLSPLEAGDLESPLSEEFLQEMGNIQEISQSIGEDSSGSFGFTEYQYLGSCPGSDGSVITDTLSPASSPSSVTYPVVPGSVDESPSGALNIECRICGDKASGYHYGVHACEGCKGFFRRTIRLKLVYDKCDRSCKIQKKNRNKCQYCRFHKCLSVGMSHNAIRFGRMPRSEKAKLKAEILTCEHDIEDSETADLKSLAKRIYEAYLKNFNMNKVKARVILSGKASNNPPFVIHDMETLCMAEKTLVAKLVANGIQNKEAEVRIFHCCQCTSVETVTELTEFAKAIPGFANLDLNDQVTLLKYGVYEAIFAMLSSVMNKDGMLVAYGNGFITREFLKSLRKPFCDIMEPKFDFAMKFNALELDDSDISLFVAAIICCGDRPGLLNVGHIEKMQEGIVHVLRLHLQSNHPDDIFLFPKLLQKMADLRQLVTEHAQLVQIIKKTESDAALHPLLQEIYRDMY
Retinoic acid receptor alpha (Homo sapiens), sequence (P10276 whole entry, looked up, the tested form may be a part): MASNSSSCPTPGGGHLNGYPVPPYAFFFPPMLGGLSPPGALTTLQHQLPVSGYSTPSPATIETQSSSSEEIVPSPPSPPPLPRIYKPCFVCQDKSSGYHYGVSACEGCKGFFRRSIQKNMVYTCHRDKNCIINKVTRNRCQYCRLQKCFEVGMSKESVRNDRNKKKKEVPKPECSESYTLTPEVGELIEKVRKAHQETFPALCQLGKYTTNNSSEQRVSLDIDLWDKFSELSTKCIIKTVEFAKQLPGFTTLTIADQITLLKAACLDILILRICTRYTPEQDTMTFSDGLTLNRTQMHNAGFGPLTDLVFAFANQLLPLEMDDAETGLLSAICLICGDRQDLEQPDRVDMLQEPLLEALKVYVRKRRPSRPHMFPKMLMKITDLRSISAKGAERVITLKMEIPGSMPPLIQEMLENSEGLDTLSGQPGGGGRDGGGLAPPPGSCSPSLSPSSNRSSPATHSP
Nuclear receptor subfamily 1 group I member 2 (Homo sapiens), sequence (O75469 whole entry, looked up, the tested form may be a part): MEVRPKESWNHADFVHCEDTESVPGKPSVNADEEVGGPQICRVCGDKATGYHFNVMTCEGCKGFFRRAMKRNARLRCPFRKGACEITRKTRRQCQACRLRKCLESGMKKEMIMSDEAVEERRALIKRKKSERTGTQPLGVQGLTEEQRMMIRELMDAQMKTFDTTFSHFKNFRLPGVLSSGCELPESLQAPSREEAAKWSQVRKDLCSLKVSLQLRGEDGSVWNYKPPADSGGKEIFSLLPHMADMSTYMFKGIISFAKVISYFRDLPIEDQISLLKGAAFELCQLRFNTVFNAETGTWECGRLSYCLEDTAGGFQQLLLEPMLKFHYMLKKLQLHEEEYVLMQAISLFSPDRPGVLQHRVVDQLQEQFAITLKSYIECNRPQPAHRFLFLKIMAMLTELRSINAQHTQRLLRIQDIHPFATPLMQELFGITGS
human Peroxisome Proliferator-activated Receptor delta (PPARd), PPARD (gene 5467), sequence (Q03181 whole entry, looked up, the tested form may be a part): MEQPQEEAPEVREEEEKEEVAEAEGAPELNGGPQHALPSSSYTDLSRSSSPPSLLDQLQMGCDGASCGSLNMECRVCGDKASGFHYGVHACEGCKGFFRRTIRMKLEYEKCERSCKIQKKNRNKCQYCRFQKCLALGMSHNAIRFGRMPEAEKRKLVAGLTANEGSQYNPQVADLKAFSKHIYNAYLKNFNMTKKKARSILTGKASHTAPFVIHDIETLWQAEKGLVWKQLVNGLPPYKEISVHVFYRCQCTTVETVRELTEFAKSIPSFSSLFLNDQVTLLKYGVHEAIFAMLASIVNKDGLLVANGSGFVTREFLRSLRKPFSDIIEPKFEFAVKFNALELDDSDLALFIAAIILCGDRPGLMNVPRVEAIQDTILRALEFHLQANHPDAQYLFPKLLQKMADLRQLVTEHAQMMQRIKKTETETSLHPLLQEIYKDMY
human Retinoic Acid Receptor beta (RARb), RARB (gene 5915), sequence (P10826 whole entry, looked up, the tested form may be a part): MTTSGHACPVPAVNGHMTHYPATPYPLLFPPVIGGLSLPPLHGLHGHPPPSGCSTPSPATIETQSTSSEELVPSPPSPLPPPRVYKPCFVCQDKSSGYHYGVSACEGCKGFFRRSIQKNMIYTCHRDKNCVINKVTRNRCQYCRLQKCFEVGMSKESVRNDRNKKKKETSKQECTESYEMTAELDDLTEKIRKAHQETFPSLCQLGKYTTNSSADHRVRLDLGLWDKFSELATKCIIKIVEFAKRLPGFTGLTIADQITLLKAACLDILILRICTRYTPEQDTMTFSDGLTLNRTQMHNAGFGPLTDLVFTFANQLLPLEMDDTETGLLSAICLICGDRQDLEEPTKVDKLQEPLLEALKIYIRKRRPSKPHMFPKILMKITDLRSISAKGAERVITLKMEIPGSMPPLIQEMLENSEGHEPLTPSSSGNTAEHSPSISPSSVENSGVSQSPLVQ
Peroxisome proliferator-activated receptor gamma (Homo sapiens), sequence (P37231 whole entry, looked up, the tested form may be a part): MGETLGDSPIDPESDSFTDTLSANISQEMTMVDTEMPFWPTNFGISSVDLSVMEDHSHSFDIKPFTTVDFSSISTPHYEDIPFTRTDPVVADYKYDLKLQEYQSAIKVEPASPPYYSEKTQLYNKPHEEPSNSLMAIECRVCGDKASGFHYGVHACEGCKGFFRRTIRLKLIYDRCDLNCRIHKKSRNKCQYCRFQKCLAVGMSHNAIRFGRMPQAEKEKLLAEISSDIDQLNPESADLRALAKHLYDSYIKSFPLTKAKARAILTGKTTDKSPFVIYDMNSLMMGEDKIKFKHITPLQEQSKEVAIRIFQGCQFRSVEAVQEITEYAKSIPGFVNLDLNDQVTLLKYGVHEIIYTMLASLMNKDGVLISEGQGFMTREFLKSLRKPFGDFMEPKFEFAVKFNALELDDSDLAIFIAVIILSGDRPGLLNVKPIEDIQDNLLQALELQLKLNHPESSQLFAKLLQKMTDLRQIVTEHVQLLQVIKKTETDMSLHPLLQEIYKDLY

C#CCN1C(=O)COc2cc(F)c(N3C(=O)C4=C(CCCC4)C3=O)cc21
not listed: [9] | [10]
inactive: all other assays above

CCCN(CCOc1c(Cl)cc(Cl)cc1Cl)C(=O)n1ccnc1
active: [6] 2.5 µM | [7] 26.7 µM | [8] 2.96 µM
inactive: [1] | [2] | [3] | [9] | [4] | [5] | [6] | [8]

CC1(c2ccc(Oc3ccccc3)cc2)OC(=O)N(Nc2ccccc2)C1=O (configuration not stated)
active: [1] 33 µM | [2] 16.5 µM | [7] 14 µM
inactive: all other assays above

COC(=O)c1ccccc1S(=O)(=O)NC(=O)Nc1nc(C)nc(OC)n1
not listed: [9] | [10]
inactive: all other assays above

Oc1ccc(Cl)cc1Cc1ccccc1
active: [1] 34.9 µM [middle of 7 runs] | [2] 34.4 µM [middle of 7 runs] | [3] 53.5 µM | [4] 37.1 µM [middle of 7 runs] | [7] 24.8 µM [middle of 7 runs] | [8] 6.4 µM [middle of 5 runs]
inactive: [3] | [9] | [5] | [6] | [8]

Oc1cc(Cl)ccc1Oc1ccc(Cl)cc1Cl
inactive: [3] | [9] | [8]
active: [1] 28.1 µM [middle of 4 runs] | [2] 17.1 µM [middle of 4 runs] | [3] 17.5 µM and 17.4 µM | [4] 33.6 µM [middle of 4 runs] | [7] 11 µM [middle of 4 runs]

COP(=S)(OC)Oc1ccc([N+](=O)[O-])cc1
not listed: [5] | [6] | [10]
inactive: all other assays above

CCOc1nc(NC)nc(NC(=O)NS(=O)(=O)c2ccccc2C(=O)OC)n1
inactive: [1] | [2] | [3] | [9] | [4] | [7]

CC(C)(C)C(O)C(Oc1ccc(Cl)cc1)n1cncn1 (configuration not stated)
active: [8] 434 nM [middle of 5 runs]
inactive: [1] | [2] | [3] | [4] | [5] | [6] | [7] | [8]

CNC(=O)Oc1cccc(N=CN(C)C)c1
active: [1] 29 µM
not listed: [10]
inactive: all other assays above

COc1nn(CSP(=S)(OC)OC)c(=O)s1
not listed: [10]
inactive: all other assays above

CCS(=O)(=O)c1cccnc1S(=O)(=O)NC(=O)Nc1nc(OC)cc(OC)n1
not listed: [5]
inactive: all other assays above

CC(C)OC(=O)Nc1cccc(Cl)c1
active: [8] 65.4 µM
not listed: [10]
inactive: all other assays above

O=C(O)CCCOc1ccc(Cl)cc1Cl
not listed: [9] | [10]
inactive: all other assays above

CCC(C)Nc1c([N+](=O)[O-])cc(C(C)(C)C)cc1[N+](=O)[O-] (configuration not stated)
active: [1] 24.8 µM | [7] 34.6 µM | [10] 36.8 µM | [8] 8.2 µM
not listed: [9]
inactive: all other assays above

CN1CSC(=S)N(C)C1
active: [1] 21.5 µM | [2] 20.9 µM | [7] 26.6 µM
inactive: [3] | [4] | [5]

O=C(O)C(F)(F)C(F)(F)C(F)(F)C(F)(F)C(F)(F)C(F)(F)C(F)(F)F
active: [3] 22.8 µM [middle of 4 runs]
not listed: [5] | [6] | [10]
inactive: all other assays above

O=S(=O)(O)C(F)(F)C(F)(F)C(F)(F)C(F)(F)C(F)(F)C(F)(F)C(F)(F)C(F)(F)F
inactive: [1] | [2] | [3] | [4] | [7] | [8]
active: [2] 17.5 µM | [4] 25.3 µM | [7] 31.9 µM

N#CN
not listed: [5] | [6] | [10]
inactive: all other assays above

CNC(=O)CSP(=S)(OC)OC
not listed: [5] | [6]
inactive: all other assays above

COC(=O)c1ccccc1CS(=O)(=O)NC(=O)Nc1nc(OC)cc(OC)n1
not listed: [10]
inactive: all other assays above

COc1cc(OC)nc(NC(=O)NS(=O)(=O)c2cc(NC=O)ccc2C(=O)N(C)C)n1
not listed: [9] | [10]
inactive: all other assays above

N#Cc1c(Cl)c(Cl)c(Cl)c(C#N)c1Cl
active: [1] 1.06 µM | [2] 1.82 µM | [4] 1.77 µM | [7] 0.148 µM | [8] 0.324 µM
inactive: [3] | [9] | [5] | [6]

COP(=S)(OC)Oc1ccc(SC)c(C)c1
active: [8] 39.3 µM
not listed: [6] | [10]
inactive: all other assays above
